Screens as filed in PubChem.
C diff growth: inhibitors of Clostridium difficile growth | Clostridium difficile clinical isolate growth, OD600, 24 h; active compounds read low | growth activity, negative = inhibition, % at 16 µg/mL (by protocol) | hit rate 0.25% among 86,000;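 active = mean growth activity at or below -80% and every replicate also at or below -80%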;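 also: 0% = DMSO wells and -100% = levofloxacin 16 µg/mL wells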
Active calls of the source: *; ! = not active in a repeat. This is one part of a sample in which hits are shown more often than they occur.

SMILES	C diff growth
COc1cccc(CN2C[C@@H]3N[C@H](C2)C3c2ccc(-c3cccc(C#N)c3)cc2)c1 (some centres undefined)	43.5
C/C=C/c1ccc(C2[C@@H]3CN(S(=O)(=O)c4ccc(C)cc4)C[C@H]2N3)cc1 (some centres undefined)	-14.8
COc1ccc(-c2ccc(C3[C@H]4CNC[C@@H]3N4C(=O)Nc3ccc(F)cc3)cc2)cc1 (some centres undefined)	48.5
O=C(C1CC1)N1CC(=O)N2[C@H](CO)[C@H](c3ccc(-c4ccccc4F)cc3)[C@H]2C1	-11.7
Cc1ccccc1-c1ccc(C2[C@@H]3CN(S(=O)(=O)Cc4ccccc4)C[C@H]2N3)cc1 (some centres undefined)	52.1
CO[C@H]1CN(C)C(=O)c2ccc(NC(=O)C3CCCC3)cc2OC[C@H](C)NC[C@@H]1C	-4.8
O=S(=O)(c1ccccc1)N1C[C@H]2[C@@H](c3ccccc31)[C@H](CO)N2Cc1ccccc1	55.4
CO[C@H]1CN(C)C(=O)c2cc(NC(=O)Nc3ccc(Cl)c(Cl)c3)ccc2OC[C@@H](C)NC[C@H]1C	-97.4*
O=C(C[C@@H]1CC[C@@H]2[C@H](COC[C@@H](O)CN2C(=O)Nc2ccc(Cl)cc2)O1)NCC1CCCCC1	31.9
O=C(Nc1ccccc1F)N1C[C@@H]2[C@H](c3ccccc31)[C@@H](CO)N2C(=O)Cc1ccccc1	0.4
COc1cccc(-c2ccc3c(c2)[C@H]2[C@H](CCN2C(=O)c2ccccc2F)[C@H](CO)N3C)c1	-0.1
O=C(Nc1ccc(C(F)(F)F)cc1)N[C@H]1CC[C@H](CCNC(=O)c2ccccc2F)O[C@@H]1CO	7.1
COc1ccc2c3c([nH]c2c1)[C@H](CO)N(C(=O)Nc1ccc(F)cc1)CC31CN(S(=O)(=O)c2ccccc2)C1	-1.9
CO[C@@H]1CN(C)C(=O)c2cc(NC(C)=O)ccc2OC[C@@H](C)N(Cc2cccc(F)c2)C[C@@H]1C	1.9
O=C(Nc1ccccc1F)N1CCCCN2[C@H](CO)[C@@H](c3ccc(/C=C/c4ccccc4)cc3)[C@@H]2C1	49.7
C[C@@H]1CN([C@H](C)CO)S(=O)(=O)c2ccc(C#Cc3ccncc3)cc2O[C@H]1CN(C)C(=O)C1CCC1	-0.1
O=C(NCC[C@H]1CC[C@@H](NC(=O)C2CCCC2)[C@@H](CO)O1)Nc1ccc(Cl)cc1	-0.8
COc1ccc(-c2ccc(C3[C@H]4CNC[C@@H]3N4C(=O)Nc3ccc(C(F)(F)F)cc3)cc2)cc1 (some centres undefined)	-98.6*!
O=C(c1ccc(F)cc1)N1CC[C@H]2[C@H](CO)Nc3ccc(C#Cc4ccccc4F)cc3[C@H]21	68.9
COc1cccc(CN2C[C@@H]3N[C@H](C2)C3c2ccc(-c3ccncc3)cc2)c1 (some centres undefined)	-3.4
CNC(=O)C[C@@H]1CC[C@H]2[C@H](COc3ccc(NC(=O)c4ccc(F)c(F)c4)cc3C(=O)N2C)O1	4.9
COc1ccccc1C#Cc1ccc2c(c1)[C@@H]1[C@@H](CCN1C(=O)c1ccncc1)[C@H](CO)N2	12.5
CC(C)NC(=O)N(C)C[C@@H]1Oc2c(NC(=O)Nc3ccc4c(c3)OCO4)cccc2C(=O)N([C@@H](C)CO)C[C@@H]1C	-1.4
O=C(c1ccc2c(c1)OCO2)N1C[C@@H]2N[C@H](C1)C2c1ccc(/C=C/c2ccccc2)cc1 (some centres undefined)	47.3
C[C@H]1CN([C@@H](C)CO)S(=O)(=O)c2ccc(-c3ccncc3)cc2O[C@H]1CN(C)Cc1ccncc1	-2.8
SMILES	C diff growth
Cc1ccc(S(=O)(=O)NC[C@@H]2CC[C@@H]3[C@@H](CN3Cc3cc(F)ccc3F)O2)cc1	-7.8
COc1ccc(CN(C)C[C@@H]2Oc3c(NC(=O)Nc4ccc(C(F)(F)F)cc4)cccc3C(=O)N([C@H](C)CO)C[C@@H]2C)cc1	16.9
CC(C)(O)C#Cc1ccc([C@H]2[C@H]3CN(Cc4ccccc4F)CCCCN3[C@H]2CO)cc1	4.2
COc1ccc(-c2ccc(C3[C@@H]4CN(Cc5cccc(OC)c5)C[C@H]3N4)cc2)cc1 (some centres undefined)	-81.0*!
CC(C)(O)C#Cc1ccc([C@H]2[C@@H](CO)N3CCCCN(Cc4ccccc4F)C[C@@H]23)cc1	6.0
OC[C@H]1Nc2ccc(-c3ccccc3)cc2[C@@H]2[C@H]1CCN2Cc1ccccc1F	-101.0*
C[C@@H]1CN([C@@H](C)CO)C(=O)c2cccc(NC(=O)Nc3ccccc3)c2O[C@@H]1CN(C)Cc1ccc(-c2ccccc2)cc1	-101.8*
O=C(C[C@H]1CC[C@@H]2[C@H](COC[C@H](O)CN2C(=O)Nc2ccc(F)cc2)O1)NCC1CC1	33.3
COc1ccc(CN(C)C[C@H]2OCCCC[C@H](C)Oc3ccc(NC(=O)Nc4cccc5ccccc45)cc3C(=O)N([C@@H](C)CO)C[C@H]2C)cc1	-0.1
O=C(Nc1ccccc1F)N1C[C@@H]2N[C@H](C1)C2c1ccc(-c2cccc(F)c2)cc1 (some centres undefined)	79.1
COc1ccc2c3c(n(C)c2c1)[C@H](CO)N(C(=O)CN(C)C)CC31CN(C(=O)C2CCC2)C1	-3.5
C[C@@H]1CN([C@H](C)CO)C(=O)CCCn2nncc2CO[C@@H]1CN(C)Cc1ccncc1	-2.2
CC(C)CC#Cc1ccc2c(c1)O[C@@H](CN(C)Cc1cccnc1)[C@@H](C)CN([C@@H](C)CO)S2(=O)=O	25.3
COc1cccc(S(=O)(=O)N2[C@@H]3CNC[C@H]2C3c2ccc(-c3ccccc3F)cc2)c1 (some centres undefined)	50.7
COc1cccc(-c2ccc(C3[C@@H]4CN(Cc5cccc(F)c5)C[C@H]3N4)cc2)c1 (some centres undefined)	-98.5*
O=C(Nc1ccccc1F)N1CCCCN2[C@H](C1)[C@H](c1ccc(/C=C/c3ccccc3)cc1)[C@@H]2CO	40.7
C[C@@H]1CN([C@H](C)CO)S(=O)(=O)c2ccc(/C=C/c3ccccc3)cc2O[C@H]1CN(C)Cc1ccc(C(=O)O)cc1	-98.1*
COc1ccccc1C#Cc1ccc2c(c1)[C@H]1[C@H](CCN1C(=O)c1ccc(F)cc1)[C@@H](CO)N2	-100.8*
CO[C@@H]1CN(C)C(=O)c2ccc(NC(C)=O)cc2OC[C@H](C)N(C(=O)CN(C)C)C[C@H]1C	-29.4
C[C@H](CO)N1C[C@H](C)[C@@H](CN(C)Cc2ccc(C(=O)O)cc2)Oc2cc(/C=C/c3ccccc3)ccc2S1(=O)=O	-3.1
COc1ccc(S(=O)(=O)Nc2cccc3c2O[C@@H](CN(C)C(=O)NC2CCCCC2)[C@@H](C)CN([C@@H](C)CO)C3=O)cc1	-3.2
O=C(Nc1ccccc1)N1C[C@@H]2N[C@H](C1)[C@@H]2c1ccc(/C=C/c2ccccc2)cc1	-96.9*
C/C=C/c1ccc2c(c1)O[C@@H](CN(C)S(=O)(=O)c1ccc(F)cc1)[C@@H](C)CN([C@@H](C)CO)S2(=O)=O	6.2
C/C=C/c1ccc(C2[C@@H]3CN(Cc4cc(OC)cc(OC)c4)C[C@H]2N3)cc1 (some centres undefined)	21.4
Cc1ccccc1S(=O)(=O)N1C[C@H](O)COC[C@H]2O[C@@H](CC(=O)N3CCN(C)CC3)CC[C@@H]21	-3.8
COc1cccc(NC(=O)N(C)C[C@@H]2OCc3cn(nn3)CCCC(=O)N([C@H](C)CO)C[C@@H]2C)c1	-0.2
O=C(C[C@H]1CC[C@H]2[C@@H](COC[C@@H](O)CN2C(=O)Nc2ccc(C(F)(F)F)cc2)O1)NCC1CCCCC1	-100.8*!
C[C@@H]1CN([C@H](C)CO)C(=O)c2cc(NC(=O)C3CCCCC3)ccc2O[C@@H](C)CCCCO[C@@H]1CN(C)C(=O)c1ccncc1	-3.0
COc1cccc(CN2C[C@@H]3N[C@H](C2)C3c2ccc(-c3ccccc3F)cc2)c1 (some centres undefined)	-93.8*
